Shown are actives, neighbours in structure and some others; about 21% of the full set was active somewhere.
NS1 function inh = influenza NS1 inhibition. Potency, µM (doses to about 46.1 µM), inactives show at the top dose activity, positive = more growth. hit rate 0.4% among 270,000. AID 2326; calls by dose curve; also: potency is read from the fitted curve at half-maximal effect; actives are rising curves; nearly all actives have a fitted effect of over 50% in size
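Compounds were scored for reversing the slow growth caused by influenza A NS1 in S. cerevisiae, measured by optical density at 600 nm. Assay medium contained 2% galactose at pH 6.0; NS1-free yeast of the same strain were the positive control.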
Pf growth 48h = P. falciparum growth inhibition at 48 hours (one generation) | P. falciparum luciferase growth in erythrocytes, 48 h | Potency, µM (top dose mostly 28.7 µM), without a hit: at the top dose activity change, negative = inhibition, most hits filed as inhibitors | hit rate 5.9% among 310,000; also: potency is read from the fitted curve at half-maximal effect; % is scaled to controls: 0 for no effect and ±100 for the full control effect
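In quantitative HTS format, infected erythrocytes bearing luciferase-reporter parasites were treated for a single generation at 37 C. Luminescence after adding detection reagent served as the growth measure.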
SARS PLP yeast = SARS-CoV PLP inhibition in yeast; AID 485353; S. cerevisiae expressing SARS-CoV PLpro, growth rescue; hit rate 0.19% among 330,000; Potency, µM (top dose mostly 32.9 µM), inactives show at the top dose activity, positive = growth rescue, hits mostly activators; calls by dose curve; also: potency is read from the fitted curve at half-maximal effect; 0% is about no effect; nearly all actives have a fitted effect of over 55% in size
Pf growth 96h = P. falciparum growth inhibition at 96 hour, primary screen for plastid delayed-death inhibitors. P. falciparum luciferase reporter growth, 96 h. Potency, µM (titrated, usually from 28.7 µM), for inactives: at the top dose activity change, negative = inhibition, hits mostly inhibitors. hit rate 6.9% among 320,000. AID 504834; also: potency is read from the fitted curve at half-maximal effect; % is scaled to controls: 0 for no effect and ±100 for the full control effect
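96 h incubation, 37 C, 5% CO2, of luciferase-reporter P. falciparum-infected RBCs (2% hematocrit, 0.05% parasitemia final) with test compounds; endpoint luminescence.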
Shiga toxin inh = inhibitors of Shiga toxin in Vero cells | Vero cells, Shiga toxin protein synthesis inhibition reporter | inhibition, % at 38.7 µM | hit rate 9.2% among 290,000; in the data active = inhibition mostly above about 28%, no sharp cut-off; inactive = mostly below about 43%; also: 0% is about no effect
CHX counter = counter-screen for Shiga toxin inhibitors: cycloheximide protein synthesis inhibition; cell reporter, cycloheximide protein synthesis inhibition counterscreen; max response, %; hit rate 12% among 300,000; AID 2314; in the data active = max response mostly above about 13%, no sharp cut-off; inactive = mostly below about 14%; also: read at 38.3 µM for the half of the compounds with a filed dose; 0% is about no effect
* = called active by the depositor. Unless noted, calls follow the shape of the dose curve; as a rule, active = well fitted inhibition curve with a large enough effect; inconclusive = small, poorly fitted or top-dose-only effect, or another doubt; inactive = no such curve, though single readings can be large or run the other way.

COc1ccc2cc(C(C)C(=O)Nc3cccc(S(=O)(=O)N(C)C)c3)ccc2c1 (configuration not stated) was read as NS1 function inh -3%, Pf growth 48h inconclusive, SARS PLP yeast -3%, Pf growth 96h inconclusive, Shiga toxin inh -3 and CHX counter -1.
`Cn1c(SCC(=O)N2CCCC2=O)nc2ccccc2c1=O` gave SARS PLP yeast 2%.
For Cc1nc2nc(CNC(=O)OC(C)(C)C)nn2c(C)c1CCC(=O)Nc1ccc2c(c1)OCO2 the results were NS1 function inh 12%, Pf growth 48h -15%, Pf growth 96h inconclusive, Shiga toxin inh 21 and CHX counter 12.
Screening COc1ccc(NC(=O)N2CCCC(C(=O)NCc3ccccc3F)C2)cc1 (configuration not stated) returned NS1 function inh 4%, Pf growth 48h -1%, SARS PLP yeast 2%, Pf growth 96h -15%, Shiga toxin inh -2 and CHX counter 0.
`COc1ccc(-c2csc(NC(=S)NC(=O)/C=C/c3ccccc3)n2)cc1Br` gave NS1 function inh 3%, Pf growth 48h 7%, SARS PLP yeast -1%, Pf growth 96h -20%, Shiga toxin inh -3 and CHX counter 9.
Screening COc1ccc(-n2c(-c3ccc(F)cc3)cnc2SCC(=O)NCc2ccco2)cc1 returned NS1 function inh -3%, Pf growth 48h inconclusive, SARS PLP yeast -12%, Shiga toxin inh 103* and CHX counter 49*.
For CC(=O)c1ccc(NC(=O)C2CCCNC2=O)cc1 (configuration not stated) the results were NS1 function inh 4%, Pf growth 48h 15%, SARS PLP yeast -2%, Pf growth 96h 5.2µM*, Shiga toxin inh 5 and CHX counter 5.
For CC1Cc2ccccc2N1C(=O)/C=C/c1cccc(F)c1 (configuration not stated) the results were Pf growth 48h 251%, SARS PLP yeast -2%, Pf growth 96h 293%, Shiga toxin inh 87* and CHX counter 45*.
Screening CCCn1c(N)c(C(=O)CN2CCc3ccccc3C2)c(=O)n(C)c1=O returned Pf growth 48h 5%, SARS PLP yeast -3%, Pf growth 96h 37%, Shiga toxin inh -10 and CHX counter -3.
CCOC(=O)c1ccc(NC(=O)CCC2COc3ccccc3O2)cc1 (configuration not stated) was read as NS1 function inh -46%, Pf growth 48h 0%, SARS PLP yeast -13%, Pf growth 96h inconclusive, Shiga toxin inh -12 and CHX counter -1.
`Cc1cccc2sc(NC(=O)c3cccc(S(=O)(=O)N4CCc5ccccc54)c3)nc12` gave NS1 function inh 10%, Pf growth 48h -9%, SARS PLP yeast 10%, Pf growth 96h 35%, Shiga toxin inh -6 and CHX counter -1.
Screening CCNC(=O)NC(=O)C(C)N1C(=O)NC(c2ccccc2)(c2ccccc2)C1=O (configuration not stated) returned NS1 function inh 24%, Pf growth 48h inconclusive, SARS PLP yeast 3%, Pf growth 96h 39%, Shiga toxin inh -2 and CHX counter -10.
CC(C)(C)c1ccc2c(c1)C(=O)c1ccccc1C2=O was read as NS1 function inh -9%, Pf growth 48h 274%, SARS PLP yeast -24%, Pf growth 96h 355%, Shiga toxin inh 77* and CHX counter 32*.
Screening Cc1cccc(NC(=S)NNC(=O)c2csc3c2CCC(C)C3)c1 (configuration not stated) returned NS1 function inh -1%, Pf growth 48h 59%, SARS PLP yeast 1%, Shiga toxin inh 36 and CHX counter 12.
For O=C1NC(=O)N(c2ccc(F)cc2)C(=O)/C1=C/c1ccsc1 the results were Pf growth 48h 17%, SARS PLP yeast 1%, Pf growth 96h 0%, Shiga toxin inh -2 and CHX counter -1.
O=C(CSc1nnc(-c2ccc(S(=O)(=O)N3CCCC3)cc2)o1)NCc1ccco1 was read as NS1 function inh -2%, Pf growth 48h inconclusive, SARS PLP yeast -8%, Shiga toxin inh 18 and CHX counter -4.
COc1ccc(-c2nnc(-c3ccccc3O)o2)cc1 was read as NS1 function inh -4%, Pf growth 48h 15%, SARS PLP yeast 0%, Pf growth 96h -27%, Shiga toxin inh 63* and CHX counter 45*.
Screening Cc1ccc2c(CN3C(=O)NC4(CCCCC4)C3=O)cc(=O)oc2c1C returned NS1 function inh -16%, Pf growth 48h 0%, SARS PLP yeast 1%, Pf growth 96h 0.13µM*, Shiga toxin inh 20 and CHX counter 3.
Cc1cc(C(=O)CSc2nnc(-c3cccs3)o2)c(C)n1-c1ccccc1 was read as NS1 function inh 8%, Pf growth 48h 15%, SARS PLP yeast -5%, Pf growth 96h inconclusive, Shiga toxin inh 77* and CHX counter 12*.
COc1ccc(-c2nc(CSCC(=O)NC3CCN(Cc4ccccc4)CC3)c(C)o2)cc1OC was read as NS1 function inh -2%, Pf growth 48h inconclusive, SARS PLP yeast 2%, Pf growth 96h 10µM*, Shiga toxin inh -5 and CHX counter 14.
`COc1cc(N=Nc2ccccc2C(=O)O)ccc1O` gave NS1 function inh 6%, Pf growth 48h inconclusive, SARS PLP yeast 0%, Pf growth 96h inconclusive, Shiga toxin inh 14 and CHX counter 5.
Screening CCOc1ccc(NC(=O)c2cccc(OC(=S)N3CCOCC3)c2)cc1 returned NS1 function inh 3%, Pf growth 48h inconclusive, SARS PLP yeast 1%, Pf growth 96h 2%, Shiga toxin inh 5 and CHX counter 11*.
Screening c1ccc(C2=Nc3ccccc3NC(c3ccccc3)C2)cc1 (configuration not stated) returned NS1 function inh -49%, Pf growth 48h 29%, SARS PLP yeast -9%, Pf growth 96h 32%, Shiga toxin inh 126* and CHX counter 36*.
For Cc1ccc2nc(-c3ccc(NC(=O)COC(=O)c4cncc(Br)c4)cc3)sc2c1 the results were NS1 function inh 4%, Pf growth 48h 250%, SARS PLP yeast -8%, Pf growth 96h 301%, Shiga toxin inh 64* and CHX counter 39*.
Screening CN1CCN(c2ccccc2NC(=O)c2ccc(-c3ccccc3)cc2)CC1 returned NS1 function inh -4%, Pf growth 48h inconclusive, SARS PLP yeast 1%, Shiga toxin inh -14 and CHX counter -7.
For NC(=O)c1ccc(NC(=O)Cc2ccc(S(=O)(=O)N3CCCCC3)cc2)cc1 the results were Pf growth 48h inconclusive, SARS PLP yeast -1% and Pf growth 96h inconclusive.
Screening COc1ccc(Cc2nnc(NC(=O)c3cccs3)s2)cc1 returned NS1 function inh -1%, Pf growth 48h 35%, SARS PLP yeast 4%, Shiga toxin inh 21 and CHX counter 0.
`Cc1ccc(S(=O)(=O)N/N=C/c2cc([N+](=O)[O-])ccc2O)cc1[N+](=O)[O-]` gave Pf growth 48h inactive, SARS PLP yeast -3%, Pf growth 96h inconclusive, Shiga toxin inh 77 and CHX counter 4.
`CSc1nc(N)c(N=Nc2ccc([As](=O)(O)O)cc2)c(=O)[nH]1` gave NS1 function inh 3%, Pf growth 48h 2.6µM*, SARS PLP yeast 1%, Pf growth 96h inconclusive, Shiga toxin inh -14 and CHX counter -1.

Bioassay records deposited in PubChem by National Center for Advancing Translational Sciences (NCATS).
